Bioassay records deposited in PubChem BioAssay by National Center for Advancing Translational Sciences (NCATS).
This is a sample that favours compounds with a hit; in the whole collection about 12% have one here.
JMJD2A Tudor inh: inhibitors of human JMJD2A Tudor domain; O75164; AlphaScreen JMJD2A-Tudor / H3K4me3 peptide binding; AID 504339; 4.4% of 390,000 active; Potency, µM (highest dose often 114 µM), for the others: top-dose activity change, negative = inhibition, usual class: inhibitors; note: potency is the fitted concentration of half-maximal effect; % is set by controls: 0 for no effect and ±100 for the full control effect; nearly all actives have a fitted effect of over 50% in size
G9a inh: blocks human histone lysine methyltransferase G9a. AID 504332. Q96KQ7. Potency, µM (doses to about 102 µM), for inactives: at the highest dose activity, negative = inhibition, hits mostly inhibitors. G9a H3K9 monomethylation, AlphaScreen, 2 h. 8.8% of 350,000 active; note: potency is the fitted concentration of half-maximal effect; % is set by controls: 0 for no effect and ±100 for the full control effect; nearly all actives have a fitted effect of over 75% in size
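Chemiluminescent proximity detection of H3K9 monomethylation, read after 10 min bead incubation in the dark. Reaction: 20 nM G9a, 500 nM biotin-H3K9 peptide, 20 uM SAM cofactor, 2 h, room temperature, following 15 min enzyme-compound preincubation.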
PLK1 PBD inh: PLK1 (human) polo-box domain binding inhibition; Plk1 PBD binding of FITC phosphopeptide, fluorescence polarization; Potency, µM, inactives show max response, negative = inhibition, usual class: inhibitors; P53350; AID 720504; 2.8% of 360,000 active; note: potency is the fitted concentration of half-maximal effect; series mostly up to about 57 µM; % is set by controls: 0 for no effect and ±100 for the full control effect; nearly all actives have a fitted effect of over 65% in size
BAZ2B inh: BAZ2B (human) inhibition. Q9UIF8. AlphaScreen BAZ2B-H3K14Ac peptide displacement. Potency, µM (titrated, usually from 114 µM), without a hit: at the highest dose activity change, negative = inhibition, most hits filed as inhibitors. 4.4% of 360,000 active; note: potency is the fitted concentration of half-maximal effect; % is set by controls: 0 for no effect and ±100 for the full control effect; nearly all actives have a fitted effect of over 60% in size
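Compounds, titrated to a top concentration of 110 uM, were incubated 30 min at room temperature with preformed BAZ2B/acetyl-K14 H3 peptide complex (50 nM each). Proximity signal was measured by AlphaScreen after 20 min with beads.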
PI5P4Ka inh: PI5P4K alpha (human) kinase inhibition; max response, %; 1.2% of 330,000 active; PI5P4Kalpha enzyme, ADP-Glo luminescence, 60 min; stronger effect = lower value; P48426; active = max response of -50% or lower; inconclusive = between -30% and -50%; inactive = -30% or higher; note: value at the top dose of about 77 µM; % is set by controls: 0 for no effect and ±100 for the full control effect
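Enzyme plus substrate dispensed, test compounds pinned in, then ATP (5 microM final) added. After 60 min at RT, ADP-Glo reagent 1 for 45 min and reagent 2 for 30 min preceded luminescence imaging.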
HP1b chromo inh: inhibitors of HP1-beta chromodomain binding to methylated histone tails; 0.56% of 390,000 active; P83916; Potency, µM (series often up to 114 µM), inactives show at the highest dose activity change, negative = inhibition, most hits filed as inhibitors; AlphaScreen HP1-beta / biotin-H3K9me3 peptide binding; note: potency is the fitted concentration of half-maximal effect; nearly all actives have a fitted effect of over 70% in size
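Compound inhibition of the preformed complex between 50 nM HP1-beta and 50 nM biotinylated H3K9me3 peptide was read by AlphaScreen. Buffer was PBS pH 7.4 with 0.01% Tween-20. Incubations ran 30 min at room temperature, with 10 ug/mL donor/acceptor beads.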
* marks the source's active call; other numbers are inactive results; [ ] = remark or other dose. Unless noted, calls come from the whole dose curve; as a rule, active = well fitted curve in the direction sought with a large enough effect; inconclusive = small, poorly fitted or top-dose-only effect, or another doubt; inactive = no such curve, though single readings can be large; an effect the other way counts as inactive or inconclusive.

For COc1ccc(C(CNC(=O)Cc2ccc(-c3ccccc3)cc2)N(C)C)cc1 (centres undefined) the results were JMJD2A Tudor inh -29.7%, G9a inh 5.7%, PLK1 PBD inh 3.6%, BAZ2B inh -10.7%, PI5P4Ka inh 0.4 and HP1b chromo inh -17.5%.
`CC(C)COC(=O)c1ccc2c(c1O)C(=O)c1ccccc1C2=O` gave JMJD2A Tudor inh 7.94µM*, G9a inh inconclusive, PLK1 PBD inh -2.5%, BAZ2B inh 10µM*, PI5P4Ka inh 0.3 and HP1b chromo inh inconclusive.
Cc1cc(Cl)ccc1OCC(=O)N/N=C1\CC2C=CCC12 (centres undefined) was read as JMJD2A Tudor inh -8.5%, G9a inh 9.6%[59 µM], PLK1 PBD inh -8.6%, BAZ2B inh 4.3%, PI5P4Ka inh -1.1 and HP1b chromo inh 25.7%.
O=C(O)c1ccc(-c2ncc[nH]2)cc1 was read as JMJD2A Tudor inh 20µM*, G9a inh -36.7%, PLK1 PBD inh inconclusive, BAZ2B inh -0.4%, PI5P4Ka inh -26.8 and HP1b chromo inh 5.3%.
For COc1cccc(CN2CC(C(=O)NC3CCC3)CCC2=O)c1 (centres undefined) the results were JMJD2A Tudor inh -18.1%, G9a inh inconclusive, PLK1 PBD inh inconclusive, BAZ2B inh 0.6%, PI5P4Ka inh -3.8 and HP1b chromo inh 11.0%[57 µM].
For COc1cccc(/C=C2\SC(=S)N(NC(=O)c3ccncc3)C2=O)c1 the results were JMJD2A Tudor inh -25.3%, G9a inh -35.9%, PLK1 PBD inh -9.0%, BAZ2B inh -17.1%, PI5P4Ka inh 0.6 and HP1b chromo inh 8.1%.
For N#C/C(=C\c1ccc(C(=O)O)cc1)S(=O)(=O)c1cc(Br)ccc1Br the results were JMJD2A Tudor inh -26.8%, G9a inh inconclusive, PLK1 PBD inh 10.6µM*, BAZ2B inh inconclusive, PI5P4Ka inh inconclusive and HP1b chromo inh -8.3%.
`Cc1ccc(CN(Cc2cc3cc(C)ccc3[nH]c2=O)Cc2nnnn2Cc2ccccc2)cc1` gave JMJD2A Tudor inh -12.3%[57.1 µM] and HP1b chromo inh 2.6%[57 µM].
Screening Cc1cn(CC(=O)N2CCN(c3ccccn3)CC2)c(=O)[nH]c1=O returned JMJD2A Tudor inh 0.7%, PLK1 PBD inh -3.3%, PI5P4Ka inh -5.2 and HP1b chromo inh 17.8%.
For COc1ccccc1C1CCN(c2cc(O)ccc2[N+](=O)[O-])CC1 the results were JMJD2A Tudor inh 50.1µM*, PLK1 PBD inh -5.4%, BAZ2B inh 25.1µM*, PI5P4Ka inh -10.3 and HP1b chromo inh inconclusive.
Screening CSc1nnc(NC(=O)c2ccc3c(c2)OCO3)s1 returned JMJD2A Tudor inh -21.4%, G9a inh 28.2µM*, PLK1 PBD inh -11.9%, BAZ2B inh -2.9%, PI5P4Ka inh -2.3 and HP1b chromo inh 39.6%.
Screening O=C1C(NS(=O)(=O)c2ccc(Cl)cc2)=C(N2CCCCC2)C(=O)c2ccccc21 returned JMJD2A Tudor inh 11.2µM*, G9a inh 10µM*, PLK1 PBD inh -18.0%, BAZ2B inh 5.62µM*, PI5P4Ka inh -4.2 and HP1b chromo inh inconclusive.
Cc1ccc(C23CCC(=O)N2C(C(=O)O)CS3)c(C)c1 (centres undefined) was read as JMJD2A Tudor inh -16.6%, G9a inh -10.2%, PLK1 PBD inh -7.4%, BAZ2B inh -17.9%, PI5P4Ka inh 3.8 and HP1b chromo inh 8.5%.
Screening CCCC(=O)Nc1ccc2nn(-c3ccc(OC)cc3)nc2c1 returned JMJD2A Tudor inh inconclusive, G9a inh -0.1%, PLK1 PBD inh 21.2µM*, BAZ2B inh -4.6%, PI5P4Ka inh 1.1 and HP1b chromo inh -4.8%.
Screening O=C1CN(C(=O)c2cccc(Br)c2)C(c2ccccc2)c2cc(Cl)ccc2N1 (centres undefined) returned JMJD2A Tudor inh -31.4%, G9a inh inconclusive, BAZ2B inh -22.1% and HP1b chromo inh 18.8%.
For CCOC(=O)c1sc(NC(=O)/C=C/c2cnn(CC)c2C)c(C(=O)OCC)c1C the results were JMJD2A Tudor inh -11.5%, G9a inh inconclusive, PLK1 PBD inh 13.4µM*, BAZ2B inh 6.2% and HP1b chromo inh -12.7%.
COc1ccc(C(=O)C(=NNc2ccccc2)c2ccc(OC)cc2)cc1 was read as JMJD2A Tudor inh 44.7µM*, PLK1 PBD inh -0.8%, PI5P4Ka inh 5.1 and HP1b chromo inh inconclusive.
`Cc1ccc(S(=O)(=O)NNC(=O)Nc2cccc(C)c2C)c(C)c1` gave JMJD2A Tudor inh -4.6%, G9a inh 21.4%, PLK1 PBD inh -2.8%, BAZ2B inh 0.2%, PI5P4Ka inh 8.6 and HP1b chromo inh 32.7%.
Screening O=C(/C=C/c1ccco1)Nc1sc2c(c1C(=O)O)CCC2 returned JMJD2A Tudor inh inconclusive, G9a inh inconclusive, PLK1 PBD inh -17.8%, BAZ2B inh inconclusive and HP1b chromo inh -25.6%.
CCOc1ccc(NC(=O)CN(C)C(=O)Cc2c[nH]c3ccccc23)cc1OCC was read as JMJD2A Tudor inh -26.4%, G9a inh 50.1µM*, PLK1 PBD inh -6.8%, BAZ2B inh -6.6%, PI5P4Ka inh inconclusive and HP1b chromo inh -17.1%.
For COc1ccc(CN2CCNC(=O)C2CC(=O)NC2CCCCCCC2)cc1OC (centres undefined) the results were JMJD2A Tudor inh -12.9%, G9a inh -6.5%, PLK1 PBD inh -10.1%, BAZ2B inh -24.4%, PI5P4Ka inh 0.7 and HP1b chromo inh 26.0%.
`COc1ccc(CC(=O)NNC(=S)NC(=O)c2cc(OC)c(OC)c(OC)c2)cc1` gave PLK1 PBD inh inconclusive and PI5P4Ka inh -12.3.
COc1cccc(C(=O)NC2CC3CCCC(C2)N3CC(=O)Nc2ccc(N(C)C)cc2)c1 (centres undefined) was read as JMJD2A Tudor inh 39.8µM*, G9a inh 29.0%[0.501 µM], PLK1 PBD inh -5.9%, BAZ2B inh 44.7µM*, PI5P4Ka inh -1.3 and HP1b chromo inh inconclusive.
Screening CCOc1ccc(CCNC(=O)CS(=O)Cc2nc(-c3ccc(OC)cc3)oc2C)cc1OCC (centres undefined) returned JMJD2A Tudor inh -19.1%, G9a inh 50.1µM*, PLK1 PBD inh -5.4%, BAZ2B inh -13.0%, PI5P4Ka inh -0.8 and HP1b chromo inh 31.5%.
O=C(COC(=O)C1CCN(S(=O)(=O)c2cccs2)CC1)c1cc2ccccc2o1 was read as JMJD2A Tudor inh -5.0%, G9a inh 8.91µM*, PLK1 PBD inh -1.2%, BAZ2B inh -8.9%, PI5P4Ka inh 2.1 and HP1b chromo inh 47.0%.
For CCc1ccc(-c2nc(CN3CCC(C(=O)NCc4ccc(F)cc4)CC3)c(C)o2)cc1 the results were JMJD2A Tudor inh inconclusive, G9a inh 20.5%[59 µM], PLK1 PBD inh -9.0%, BAZ2B inh 1.7%, PI5P4Ka inh -25.7 and HP1b chromo inh 24.7%.
CCN(CC)c1ccc(NC(=O)CN2CCN(c3ccccc3OC)CC2)cc1 was read as JMJD2A Tudor inh 44.7µM*, G9a inh inconclusive, BAZ2B inh 35.5µM* and HP1b chromo inh -18.3%.
For CC(NC(=O)c1ccc(CS(C)(=O)=O)cc1)c1cccc2ccccc12 (centres undefined) the results were JMJD2A Tudor inh -3.2%, G9a inh 3.1%, PLK1 PBD inh 2.0%, BAZ2B inh -1.4%, PI5P4Ka inh -11.1 and HP1b chromo inh 30.9%.
